Source: PubChem BioAssay (EPA / NIEHS)
Several values for one entry are separate records, joined by “and”; a condition that tells them apart may be missing. Equal values may be shown once. Some compounds were tested as several samples or in several runs, with calls that do not always agree. Activity calls are given as the source filed them. The calls were made as follows, unless noted: active = hit-call score of the fitted dose curve at least 0.9, where 1 is the maximum; inactive = score below 0.9.

Assays:
[1] = BSK_LPS_PGE2: BioMAP Diversity Plus: LPS Assay for Prostaglandin E2 (PGE2) Biomarker Activity (AID 2283082); conditions: primary human HUVEC with PBMC; actives raise or lower the signal;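 as to AC50: secreted prostaglandin E2 measured by ELISA in LPS-stimulated co-culture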
Outline: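 HUVEC plus human PBMC co-culture stimulated with LPS; secreted PGE2 quantified by ELISA 24 h after chemical dosing. Activity fitted bidirectionally against DMSO baseline; parallel SRB staining (0.1% SRB after 10% TCA fixation, 560 nm) flags overt cytotoxicity.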

[2] = read-out: Macrophage colony-stimulating factor (MCSF), CSF1 (gene 1435); experiment: BSK_LPS_MCSF: BioMAP Diversity Plus: LPS Assay for Macrophage colony-stimulating factor (MCSF) Biomarker Activity (AID 2283083); conditions: primary human HUVEC with PBMC; actives raise or lower the signal
Outline: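 Bidirectional fit versus DMSO of ELISA-measured M-CSF in co-cultured human umbilical vein endothelial cells and PBMC, sampled 24 h after dosing.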

[3] = read-out: Tissue Factor, F3 (gene 2152); experiment: BSK_LPS_TissueFactor: BioMAP Diversity Plus: LPS Assay for Tissue Factor Biomarker Activity (AID 2283084); conditions: primary human HUVEC with PBMC; actives raise or lower the signal
Outline: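 Read-out: CD142 ELISA, 24 h. System: LPS-driven human endothelial/PBMC co-culture. Analysis: up- or down-signal fitted against DMSO.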

[4] = read-out: Vascular cell adhesion molecule 1 (VCAM1), VCAM1 (gene 7412); experiment: BSK_LPS_VCAM1: BioMAP Diversity Plus: LPS Assay for Vascular cell adhesion molecule 1 (VCAM1) Biomarker Activity (AID 2283086); conditions: primary human HUVEC with PBMC; actives raise or lower the signal
Outline: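 Human umbilical vein endothelial cells co-cultured with PBMC and stimulated with LPS; VCAM-1 measured by ELISA 24 h after dosing. Bidirectional curve fitting against DMSO baseline; cytotoxicity tracked in parallel by SRB total-protein staining.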

CD38, CD38 (gene 952) = experiment: BSK_SAg_CD38: BioMAP Diversity Plus: SAg Assay for CD38 Biomarker Activity (AID 2283087); conditions: primary human HUVEC with PBMC; actives raise or lower the signal
Outline: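 Human HUVEC plus PBMC co-culture stimulated with superantigen; CD38 measured by ELISA 24 h after chemical dosing. Fluorescence read-out, bidirectional fit against DMSO; cytotoxicity tracked in parallel by SRB and Alamar Blue.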

CD40, CD40 (gene 958) = experiment: BSK_SAg_CD40: BioMAP Diversity Plus: SAg Assay for CD40 Biomarker Activity (AID 2283088); conditions: primary human HUVEC with PBMC; actives raise or lower the signal
Outline: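 Endpoint derived by fitting increases or decreases versus DMSO controls. CD40 is detected by fluorescence ELISA in a human vascular co-culture of endothelium and PBMC at 24 h.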

CD69, CD69 (gene 969) = experiment: BSK_SAg_CD69: BioMAP Diversity Plus: SAg Assay for CD69 Biomarker Activity (AID 2283089); conditions: primary human HUVEC with PBMC; actives raise or lower the signal;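 as to AC50: cell surface CD69 protein quantified by ELISA with fluorescence detection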
Outline: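 HUVEC co-cultured with PBMC were dosed with chemical, and CD69 was measured by ELISA with fluorescence read-out 24 h later. Bidirectional curve fitting used DMSO as negative control and activity baseline.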

[5] = read-out: Monocyte Chemoattractant Protein-1 (MCP1), CCL2 (gene 6347); experiment: BSK_SAg_MCP1: BioMAP Diversity Plus: SAg Assay for Monocyte Chemoattractant Protein-1 (MCP1) Biomarker Activity (AID 2283090); conditions: primary human HUVEC with PBMC; actives raise or lower the signal
Outline: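 MCP-1 levels in the endothelial–PBMC SAg co-culture were quantified by ELISA at 24 h post-dosing; both increases and decreases versus DMSO scored. Cytotoxicity monitored by SRB total protein in parallel cultures.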

[6] = read-out: E-selectin (Homo sapiens) (UniProt P16581); experiment: BSK_SAg_Eselectin: BioMAP Diversity Plus: SAg Assay for Eselectin Biomarker Activity (AID 2283091); conditions: primary human HUVEC with PBMC; actives raise or lower the signal
Outline: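 Endpoint values derive from bidirectional fitting relative to DMSO, using ELISA-measured E-selectin in a human vascular co-culture (umbilical vein endothelium plus PBMC) sampled 24 h after dosing.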

[7] = read-out: Monokine induced gamma interferon (MIG), CXCL9 (gene 4283); experiment: BSK_SAg_MIG: BioMAP Diversity Plus: SAg Assay for Monokine induced gamma interferon (MIG) Biomarker Activity (AID 2283092); conditions: primary human HUVEC with PBMC; actives raise or lower the signal
Outline: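 HUVEC plus human PBMC co-culture, chemicals dosed and MIG (CXCL9) quantified by ELISA at 24 h. Bidirectional curve fitting against DMSO as negative control and baseline, so both gain and loss of signal count as activity.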

[8] = BSK_SAg_PBMCCytotoxicity: PBMC Cytotoxicity Assessment in the BioMAP Diversity Plus: SAg Assay (AID 2283093); conditions: primary human HUVEC with PBMC;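 also: PBMC viability measured as Alamar Blue reduction fluorescence at 546/580 nm; fitted both ways against DMSO so a hit may be loss or gain of signal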;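 as to AC50: PBMC superantigen activated with SEB plus TSST-1 one hour after compound addition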
Outline: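 Human umbilical vein endothelial cells co-cultured with PBMC; PBMC (75,000/well) pre-treated with compound 1 h, then activated with SEB and TSST-1 (20 ng/mL final each) for 90 h. Alamar Blue added 6 h, fluorescence 546/580 nm; bidirectional fit versus DMSO.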

[9] = read-out: Interleukin-8 (IL8), CXCL8 (gene 3576); experiment: BSK_SAg_IL8: BioMAP Diversity Plus: SAg Assay for Interleukin-8 (IL8) Biomarker Activity (AID 2283094); conditions: primary human HUVEC with PBMC; actives raise or lower the signal
Outline: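 Human umbilical vein endothelial cells co-cultured with PBMC, stimulated with superantigen; IL-8 measured by ELISA 24 h after chemical dosing. Bidirectional fitting versus DMSO; SRB staining in parallel cultures tracks cytotoxicity.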

[10] = BSK_SAg_Proliferation: Cell Proliferation Assessment in the BioMAP Diversity Plus: SAg Assay (AID 2283095); conditions: primary human HUVEC with PBMC
Outline: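 Human umbilical vein endothelial cells co-cultured with PBMC; sulforhodamine B total-protein staining (0.1% SRB after 10% TCA fixation, absorbance 560 nm) at 96 h in sub-confluent culture. Fitted bidirectionally against DMSO.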

[11] = BSK_SAg_SRB: Viability Assessment in the BioMAP Diversity Plus: SAg Assay (AID 2283096); conditions: primary human HUVEC with PBMC;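 also: cells read one day after compound addition; hits may be either gain or loss of signal compared with DMSO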
Outline: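 Endothelial/PBMC primary human co-culture; compound 24 h; fix 10% TCA, stain 0.1% SRB, A560; protein content as cytotoxicity proxy; bidirectional curve fit, DMSO = baseline.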

[12] = read-out: Tumor necrosis factor (Homo sapiens) (UniProt P01375); experiment: BSK_LPS_TNFa: BioMAP Diversity Plus: LPS Assay for Tumour Necrosis Factor alpha (TNFa) Biomarker Activity (AID 2283085); conditions: primary human HUVEC with PBMC; actives raise or lower the signal
Outline: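 Human umbilical vein endothelial cells co-cultured with PBMC and stimulated with LPS. TNFa was measured by ELISA 24 h after chemical dosing, fitted bidirectionally relative to DMSO.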

[13] = target: human CYP2D6, CYP2D6 (gene 1565) (UniProt P10635); experiment: NVS_ADME_hCYP2D6: NovaScreen (NVS) CYP450-related Enzyme Activity (ADME) Assay for human CYP2D6 (AID 2283107; active = hit-call score of the fitted dose curve at least 0.9, where 1 is the maximum)
Outline: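 Biochemical fluorescence assay, insect-cell-derived enzyme. Read at 1 h; inhibition taken from loss of signal against acetonitrile. Screened at 10 uM in duplicate, with concentration series for actives.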

Measured: AC50

Chain of Tumor necrosis factor (Homo sapiens) (P01375 whole entry, looked up): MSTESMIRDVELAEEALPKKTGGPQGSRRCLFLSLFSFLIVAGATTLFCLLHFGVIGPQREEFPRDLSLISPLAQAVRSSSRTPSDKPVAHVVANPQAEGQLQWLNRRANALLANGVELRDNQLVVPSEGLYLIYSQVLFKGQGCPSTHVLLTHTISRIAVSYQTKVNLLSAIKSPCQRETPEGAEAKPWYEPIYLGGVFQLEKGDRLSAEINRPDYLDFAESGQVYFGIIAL
Chain of E-selectin (Homo sapiens) (P16581 whole entry, looked up): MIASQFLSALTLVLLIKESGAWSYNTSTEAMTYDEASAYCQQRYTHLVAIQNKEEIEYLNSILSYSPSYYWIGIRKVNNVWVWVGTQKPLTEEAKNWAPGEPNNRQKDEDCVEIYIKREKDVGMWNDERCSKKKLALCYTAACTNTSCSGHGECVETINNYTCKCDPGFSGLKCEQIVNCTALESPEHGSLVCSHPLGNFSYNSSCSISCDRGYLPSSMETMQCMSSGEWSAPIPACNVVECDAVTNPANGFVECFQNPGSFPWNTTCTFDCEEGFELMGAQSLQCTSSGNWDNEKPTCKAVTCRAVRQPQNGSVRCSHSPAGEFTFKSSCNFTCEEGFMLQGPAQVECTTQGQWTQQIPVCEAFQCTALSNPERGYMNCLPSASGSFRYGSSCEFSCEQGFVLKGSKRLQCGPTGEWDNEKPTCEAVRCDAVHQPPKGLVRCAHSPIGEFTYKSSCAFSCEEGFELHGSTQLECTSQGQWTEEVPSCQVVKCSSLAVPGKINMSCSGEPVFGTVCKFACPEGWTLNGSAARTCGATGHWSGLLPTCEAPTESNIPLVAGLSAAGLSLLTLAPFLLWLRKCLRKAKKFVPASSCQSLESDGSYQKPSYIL
Chain of human CYP2D6, CYP2D6 (gene 1565) (P10635 whole entry, looked up): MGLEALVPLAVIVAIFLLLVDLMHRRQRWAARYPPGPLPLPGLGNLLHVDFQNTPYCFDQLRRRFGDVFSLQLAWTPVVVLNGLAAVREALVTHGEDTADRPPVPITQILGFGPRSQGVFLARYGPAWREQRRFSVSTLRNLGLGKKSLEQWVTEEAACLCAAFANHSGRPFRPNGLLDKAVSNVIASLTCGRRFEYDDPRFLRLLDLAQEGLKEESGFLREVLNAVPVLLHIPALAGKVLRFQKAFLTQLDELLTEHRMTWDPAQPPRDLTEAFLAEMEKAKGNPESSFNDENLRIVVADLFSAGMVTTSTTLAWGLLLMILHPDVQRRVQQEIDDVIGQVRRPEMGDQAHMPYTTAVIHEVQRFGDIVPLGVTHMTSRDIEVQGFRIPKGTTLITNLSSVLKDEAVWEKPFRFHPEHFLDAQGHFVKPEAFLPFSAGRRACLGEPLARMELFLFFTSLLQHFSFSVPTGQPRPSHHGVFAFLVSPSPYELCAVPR

CC(CN=Cc1ccccc1O)N=Cc1ccccc1O (stereo not given)
inactive: [1] | [2] | [3] | [4] | CD38, CD38 (gene 952) | CD40, CD40 (gene 958) | CD69, CD69 (gene 969) | [5] | [6] | [7] | [8] | [9] | [10] | [11]

O=C1c2ccccc2C(=O)c2c(O)ccc(O)c21
active: [1] 233 nM | [3] 3.52 µM | CD38, CD38 (gene 952) 13.1 µM | [6] 1.21 µM | [8] 14.4 µM | [9] 3.15 µM | [10] 16.5 µM
inactive: [2] | [4] | CD40, CD40 (gene 958) | CD69, CD69 (gene 969) | [5] | [11]

CCCCCCCCCCCCCCCC(=O)OC/C=C(C)/C=C/C=C(C)/C=C/C1=C(C)CCCC1(C)C
active: [4] 20 µM | CD38, CD38 (gene 952) 3.97 µM | CD69, CD69 (gene 969) 20 µM | [10] 20 µM
inactive: [1] | [2] | [3] | [12] | CD40, CD40 (gene 958) | [5] | [6] | [8] | [9] | [11]

COc1ccc(OC)c(N=Nc2c(O)ccc3ccccc23)c1
inactive: [1] | CD69, CD69 (gene 969) | [5] | [6] | [7] | [9] | [11]
active: [2] 20 µM | [3] 20 µM | [4] 20 µM | CD38, CD38 (gene 952) 20 µM | CD40, CD40 (gene 958) 3.97 µM | [8] 2.12 µM | [10] 2.25 µM

CC=Cc1ccc(OCC)c(O)c1
active: [1] 440 nM
inactive: [2] | [3] | [4] | CD38, CD38 (gene 952) | CD40, CD40 (gene 958) | CD69, CD69 (gene 969) | [5] | [6] | [8] | [9] | [10] | [11]

CCOC(=O)C(C#N)=C(c1ccccc1)c1ccccc1
active: [1] 6.95 µM and 2.79 µM | [5] 20 µM | [6] 29.8 µM | [8] 1.24 µM | [9] 20 µM | [10] 14.1 µM
inactive: [2] | [3] | [4] | CD38, CD38 (gene 952) | CD40, CD40 (gene 958) | CD69, CD69 (gene 969) | [5] | [6] | [8] | [9] | [10] | [11]

Oc1c(Cl)cc(Cl)c(Cl)c1Cc1c(O)c(Cl)cc(Cl)c1Cl
inactive: [1]
active: [2] 11.6 µM | [3] 27.7 µM | [4] 22.6 µM | CD38, CD38 (gene 952) 2.31 µM | CD40, CD40 (gene 958) 7.61 µM | CD69, CD69 (gene 969) 5.19 µM | [5] 5.46 µM | [6] 3.17 µM | [7] 8.51 µM | [8] 12.9 µM | [9] 4.7 µM | [10] 4.05 µM | [11] 15.6 µM

CN(C)C(=S)SC(=S)N(C)C
active: [4] 19.9 µM | CD38, CD38 (gene 952) 26.7 µM | [8] 1.25 µM | [10] 0.0189 µM
inactive: [1] | [2] | [3] | [12] | CD40, CD40 (gene 958) | CD69, CD69 (gene 969) | [5] | [6] | [9] | [11]

CCCCOC(=O)CCCCCCCC(=O)OCCCC
inactive: [1] | [2] | [3] | [12] | [4] | CD38, CD38 (gene 952) | CD40, CD40 (gene 958) | [5] | [6] | [8] | [9] | [10] | [11]

C=C(C)C(=O)OCCOCCOCCOC(=O)C(=C)C
inactive: [1] | [2] | [3] | [4] | CD38, CD38 (gene 952) | CD40, CD40 (gene 958) | CD69, CD69 (gene 969) | [5] | [6] | [8] | [9] | [10] | [11]

CC(=O)Nc1ccc(C(=O)CCl)cc1
active: [1] 1170 nM | [2] 5.36 µM | [3] 5.39 µM | [4] 4.35 µM | CD38, CD38 (gene 952) 3.84 µM | CD40, CD40 (gene 958) 4.69 µM | CD69, CD69 (gene 969) 5.33 µM | [5] 10.6 µM | [6] 5.34 µM | [7] 8.55 µM | [8] 4.16 µM | [9] 4.9 µM | [10] 0.92 µM | [11] 6.11 µM | [13] 3.64 µM
